Bioassay records as filed in PubChem.
This is a sample that favours compounds with a hit; in the whole collection about 3.5% have one here.
Pf apPOL block: Pf-apPOL inhibitors, biochemical, fluorescence; Plasmodium falciparum apicoplast DNA polymerase (apPOL); Recombinant Pf-apPOL, molecular beacon fluorescence, 1.5 h; inhibition, % at 10 µM; 210,000 compounds, 0.25% hits; AID 1794808, 2022
mHTT CaM bind: mutant huntingtin-calmodulin interaction inhibitors – biochemical, AlphaScreen, primary screen; P42858; AlphaScreen His-mHTT/GST-CaM binding, luminescence; inhibition, % at 15 µM; 190,000 compounds, 3.6% hits;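 note: 0% = both proteins with DMSO and 100% = one protein alone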
* hit, by the source's call; nt = not tested or not shown. Cut-off read from the data, not from the text of the source: active = inhibition above about 50%; inactive = the rest.

SMILES	Pf apPOL block	mHTT CaM bind
O=C(c1cc2cn(C3CCCC3)cc2s1)N1CCN(C2CCCCC2)CC1	9	73*
Brc1ccc2ncnc(N3CCCC3)c2c1	-2	-2
O=C(c1c(F)cccc1F)N1CCC2(CC1)OCCN2S(=O)(=O)c1cccs1	-4	-2
COCCOC(=O)c1c(C)oc2ccc(OC(C)=O)cc12	-2	-7
CCc1ccc(C(=O)N2CCN(c3nc4ccncc4n(C)c3=O)CC2)cc1	-2	3
Cc1ccc(-c2csc(Nc3ccc(C(=O)O)cc3)n2)cc1C	-5	18
O=C(O)c1cc(-n2cccc2)ccc1Cl	18	72*
O=C1c2ccccc2-c2nc3c(Cl)cc(C(F)(F)F)cc3nc21	-1	15
CC1=CC(=O)C=CC1=NC(=NS(=O)(=O)c1ccc(C)cc1)c1ccccc1	-9	58*
COc1ccc(Nc2nc(Cl)nc(Nc3cccc([N+](=O)[O-])c3)n2)cc1	-1	78*
Cc1ncn(CC(=O)Nc2ccc(Cl)c(C(F)(F)F)c2)c(=O)c1C	-5	-13
COc1ccc(C2=NC(c3ccc(OC)c(OC)c3)NC(c3ccccc3O)C2)cc1 (stereo unspecified)	-5	53*
COc1cccc(C2C3=C(CCCC3=O)Nc3nc(C(F)(F)F)nn32)c1OC (stereo unspecified)	-9	-5
CC1(C)Nc2ccc(C(c3ccccc3)(c3ccccc3)c3ccccc3)cc2-c2c1ssc2=S	nt	4
CN(C)c1ccc(NC(=O)c2ccc(Br)cc2)cc1	7	7
COc1ccc(OC)c(C=C2Oc3cc(C)cc(O)c3C2=O)c1	3	4
C[C@@H]1CC=C[C@H]2[C@H]1C(=O)N(Cc1ccccc1)[C@H]2c1ccoc1	1	15
COc1ccc(S(=O)(=O)N=C2C=C(Nc3ccccc3OC)C(=O)c3ccccc32)cc1	0	91*
N#Cc1c(N)nc2c(c1-c1ccc3c(c1)OCO3)CCCCC2	-2	-7
Cc1nc(SCc2ccccc2)[nH]c(=O)c1CC(=O)O	-16	-7
COc1ccccc1Cc1nc(-c2ccccn2)no1	-13	0
O=C(Nc1ccccc1[N+](=O)[O-])c1ccc(Cl)c(S(=O)(=O)NC2CCCC2)c1	-7	28
COC(=O)c1cnc2nc(C)ccc2c1Nc1ccc(Br)cc1	-3	58*
OCC(O)Cn1c2ccc(Br)cc2c2cc(Br)cc(Br)c21 (stereo unspecified)	3	98*
COc1ccccc1NC(=O)c1c(NC(=O)Cc2ccccc2)sc2c1CCC2	-4	-2
SMILES	Pf apPOL block	mHTT CaM bind
COc1cc(C(=O)/C=C/Nc2cc(C)ccc2O)cc(OC)c1OC	-4	30
Cc1cc(=O)[nH]c(-n2nc(-c3ccccc3)cc2NC(=O)CCSc2ccccc2)n1	-10	-13
O=C(Nc1cccc(Cl)c1)c1ccc(SCCN2CCCCC2)nc1	-3	-7
Nc1nnc(SCc2ccccc2[N+](=O)[O-])s1	-11	-3
COCCN=C1Nc2ncccc2NC12CCN(C(=O)Cc1c(F)cccc1Cl)CC2	-5	6
COc1ccc(Cl)cc1S(=O)(=O)Nc1ccc2c(c1)NC(=O)C(C)(C)CO2	-9	69*
COCCn1cc2c3c(cccc31)CN(C(=O)Cc1c(F)cccc1Cl)CC2	0	-3
O=C(CSc1nc(-c2ccccc2)cc(-c2ccccc2)n1)N=C1NC(=O)CS1	8	61*
Cn1cnc2c1CN(CC(=O)NCc1cccc(C(F)(F)F)c1)CC2	-6	68*
Cc1ccc(CN=Cc2[nH]c3ccc(Br)c(Cl)c3c2O)cc1	-1	21
Cc1ccc(CNC(=O)c2cc(C)n3nc(-c4ccccn4)cc3n2)cc1	-5	-9
Cc1ccsc1C1C2=C(CC(C)(C)CC2=O)Nc2ncnn21 (stereo unspecified)	1	87*
Cc1ccccc1C(=O)Nc1c2c(nn1-c1cccc(C)c1C)CS(=O)(=O)C2	-4	3
COc1ccc(C2CC(c3ccc(Cl)cc3)Nc3nc(N)nn32)cc1OC (stereo unspecified)	-9	7
Cc1ccc(NCC(O)Cn2c(C)c(C)c3ccccc32)cc1 (stereo unspecified)	0	45
CS(=O)(=O)Nc1cccc(NC(=O)Cc2csc(NC(=O)c3cnccn3)n2)c1	20	97*
O=C(CCS(=O)(=O)c1ccc(Cl)cc1)Nc1nnc(Cc2ccc3c(c2)OCO3)o1	8	4
Cc1ccccc1-n1nc2c(c1NC(=O)c1ccc(Cl)c([N+](=O)[O-])c1)CSC2	-6	56*
O=C(Nc1ccc(F)c(F)c1)c1ccc(F)c(S(=O)(=O)NCCc2ccc(Cl)cc2)c1	-23	50*
COc1cccc(C(O)CN2CCN(c3cccc(C)c3)CC2)c1 (stereo unspecified)	2	5
N#CC(c1ccccc1O)N1N=C(c2ccccc2)CC1c1ccccc1 (stereo unspecified)	-6	92*
Cc1cccc2c1NC(c1ccc([N+](=O)[O-])cc1)C1CC=CC21 (stereo unspecified)	3	17
O=C(NCc1ccco1)N1CCc2c(nc3cc(-c4ccccc4Cl)[nH]n3c2=O)C1	-2	24
CCn1cc(CNC(=O)c2cc3n(n2)C(C(F)(F)F)CC(c2ccco2)N3)cn1 (stereo unspecified)	-9	0
O=C(Nc1ccc(O)c2c(=O)cc(-c3ccccc3Cl)oc12)c1ccccc1Cl	-8	0
SMILES	Pf apPOL block	mHTT CaM bind
COc1ccc(C)cc1NC(=O)N1CCn2cccc2C1Cc1ccccc1 (stereo unspecified)	-5	48
COc1ccc(CNc2ccc(F)c(Cl)c2)c(OC)c1OC	-5	54*
Cc1ccc(NC(=O)Cc2nc(-c3cccnc3)n[nH]2)cc1	0	-3
Cc1ccc(C2CC(C(F)(F)F)n3nc(C(=O)Nc4cccnc4)cc3N2)cc1 (stereo unspecified)	-2	8
COc1ccc(/C=C2\SC(=O)N(CNc3ccccc3OC)C2=O)cc1	-2	32
CCN(CC)c1ccc(/C=C2/C(=O)N(c3ccc(C)c(C)c3)N=C2C)cc1	-1	86*
COc1ccc(S(=O)(=O)n2cc([N+](=O)[O-])cn2)cc1OC	-8	100*
Cc1nc(-c2ccc(NC(=O)c3ccc(C(F)(F)F)nc3C)cc2)cs1	2	nt
Cc1cc(C2(c3ccc(O)c(C)c3)C(=O)N(Cc3ccccc3)c3ccccc32)ccc1O	-8	95*
O=C(NC1CC1)c1csc(N2CCCC2)n1	3	-1
COc1cc(-c2cc3ccccn3c2)cc(OC)c1OC	0	61*
COC(=O)C1CCN(C(=O)Cc2csc(Nc3ccc(F)cc3)n2)CC1	-49	1
CN(C)c1ccc(Nc2cccc3nccnc23)cc1	-8	61*
CCCc1nn(C(=O)c2ccc(Cl)cc2)cc1C(=O)OCC	0	nt
CCc1ccc2[nH]c(C(=O)NCc3cc(Cl)ccc3Cl)cc2c1	-10	nt
O=[N+]([O-])c1cccc(/C=C/c2nc(C=Nc3ccccc3)c(O)o2)c1	1	-2
O=C(O)c1cccc2c1NC(C(=O)O)C1CC=CC21 (stereo unspecified)	4	77*
